# Measurements: ChEMBL document CHEMBL3988442, “University of Dundee, Small-Polar-MMV Screening Library” (2021)
# For some assays here: Entries with a potency or affinity are not part of this list.
# Assays:
# Set-up in all cases: scale not given: direction of the effect not stated beside the values
# [1] = target: Protein translocase subunit SecA (Escherichia coli (strain K12)) (UniProt P10408); assay: Assay to Identify E. coli SecA ATPase Inhibitors; assay type: functional; conditions: 30 µM
# [2] = target: T1, Ubiquitin-activating enzyme e1, putative (Leishmania donovani (strain BPK282A1)) (UniProt E9BSI1); assay: Leishmania donovani Ubiquitin Activating Enzyme (LdE1); assay type: functional; conditions: 30 µM
# T1 sequence (whole entry): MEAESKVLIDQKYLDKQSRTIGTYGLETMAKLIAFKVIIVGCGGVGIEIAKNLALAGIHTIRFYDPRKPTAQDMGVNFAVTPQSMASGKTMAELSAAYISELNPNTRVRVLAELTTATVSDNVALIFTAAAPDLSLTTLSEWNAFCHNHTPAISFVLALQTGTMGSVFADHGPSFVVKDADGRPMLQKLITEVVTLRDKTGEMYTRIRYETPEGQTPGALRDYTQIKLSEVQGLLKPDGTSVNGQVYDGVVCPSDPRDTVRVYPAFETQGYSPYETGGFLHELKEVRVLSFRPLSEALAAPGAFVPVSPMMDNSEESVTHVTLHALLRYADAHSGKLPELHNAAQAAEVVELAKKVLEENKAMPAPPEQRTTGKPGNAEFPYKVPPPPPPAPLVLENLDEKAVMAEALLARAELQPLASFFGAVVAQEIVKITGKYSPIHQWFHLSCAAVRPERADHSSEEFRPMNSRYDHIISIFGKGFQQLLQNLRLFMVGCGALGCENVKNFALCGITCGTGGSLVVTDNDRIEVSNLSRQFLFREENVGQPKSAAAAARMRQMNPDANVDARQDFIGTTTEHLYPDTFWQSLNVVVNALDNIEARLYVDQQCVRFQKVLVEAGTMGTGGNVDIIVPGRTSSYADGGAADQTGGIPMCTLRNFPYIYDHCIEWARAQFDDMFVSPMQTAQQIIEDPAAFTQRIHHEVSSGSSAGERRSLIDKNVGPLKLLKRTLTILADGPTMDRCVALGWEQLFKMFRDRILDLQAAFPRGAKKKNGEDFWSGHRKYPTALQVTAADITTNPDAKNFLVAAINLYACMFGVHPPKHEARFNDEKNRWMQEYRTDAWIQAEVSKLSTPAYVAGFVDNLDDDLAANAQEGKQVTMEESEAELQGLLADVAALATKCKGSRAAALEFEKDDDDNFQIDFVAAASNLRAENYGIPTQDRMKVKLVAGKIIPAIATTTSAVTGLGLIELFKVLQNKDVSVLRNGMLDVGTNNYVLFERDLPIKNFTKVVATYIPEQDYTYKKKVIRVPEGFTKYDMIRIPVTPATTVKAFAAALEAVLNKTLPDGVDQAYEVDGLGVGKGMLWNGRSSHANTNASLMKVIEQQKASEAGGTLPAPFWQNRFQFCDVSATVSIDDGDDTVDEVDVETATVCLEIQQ
# [3] = target: AMP-activated protein kinase, AMPK (Homo sapiens) (UniProt P54646+O43741+P54619+Q9UGJ0+Q9Y478+Q13131+Q9UGI9); assay: AMP-dependent Kinase enzyme assay. An in vitro enzyme assay that detects ADP turnover that is directly proportional to AMPK activity. This uses naive AMPK that is activated during the assay with MK-8722; assay type: functional; conditions: 30 µM
# [4] = target: Sialic acid-binding Ig-like lectin 9 (Homo sapiens) (UniProt Q9Y336); assay: Hs-Siglec9 ALPHAscreen SOP 20170721; conditions: 10 µM
# Chain of Sialic acid-binding Ig-like lectin 9 (Homo sapiens) (Q9Y336 whole entry): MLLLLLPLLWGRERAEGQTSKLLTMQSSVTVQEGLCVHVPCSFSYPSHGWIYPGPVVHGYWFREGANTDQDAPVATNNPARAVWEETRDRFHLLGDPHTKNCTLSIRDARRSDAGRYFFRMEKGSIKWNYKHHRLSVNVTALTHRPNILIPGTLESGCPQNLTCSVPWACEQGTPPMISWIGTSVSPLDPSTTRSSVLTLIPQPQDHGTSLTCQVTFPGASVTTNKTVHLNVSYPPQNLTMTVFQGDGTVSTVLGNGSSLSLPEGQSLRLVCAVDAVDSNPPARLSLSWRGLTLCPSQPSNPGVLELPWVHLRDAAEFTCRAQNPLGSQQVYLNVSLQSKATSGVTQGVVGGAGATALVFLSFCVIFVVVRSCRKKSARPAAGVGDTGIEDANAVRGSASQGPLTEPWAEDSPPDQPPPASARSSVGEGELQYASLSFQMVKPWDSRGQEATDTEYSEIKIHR
# Trypanosoma cruzi = assay: Trypanosoma cruzi phosphomannomutase and mannose-1-phosphate guanylyltransferase assay; assay type: functional; conditions: 10 µM
# [5] = target: T2, Arginase-2, mitochondrial (Homo sapiens) (UniProt P78540); assay: in vitro enzyme assay to detect the production of urea directly proportional to the activity of Arginase II; assay type: functional; conditions: 33.3 µM; also: in the data most compounds retested in dose-response had high values
# T2 sequence (whole entry): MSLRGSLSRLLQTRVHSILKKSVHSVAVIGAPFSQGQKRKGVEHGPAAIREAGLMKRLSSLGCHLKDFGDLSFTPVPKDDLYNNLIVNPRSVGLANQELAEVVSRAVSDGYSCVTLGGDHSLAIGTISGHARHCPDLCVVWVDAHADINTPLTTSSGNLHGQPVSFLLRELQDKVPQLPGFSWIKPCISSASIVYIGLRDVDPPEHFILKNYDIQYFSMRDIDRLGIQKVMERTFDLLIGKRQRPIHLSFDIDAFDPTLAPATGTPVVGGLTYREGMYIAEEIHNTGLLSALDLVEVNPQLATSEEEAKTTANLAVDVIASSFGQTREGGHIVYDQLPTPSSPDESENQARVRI
# [6] = target: T3, Proteasome subunit beta (Trypanosoma cruzi) (UniProt O96673); assay: Trypanosoma cruzi proteasome chymotrypsin-like activity (TcProtChymo) assay.; also: in the data most compounds retested in dose-response had high values; assay type: functional; conditions: 9.37 µM
# T3 sequence (whole entry): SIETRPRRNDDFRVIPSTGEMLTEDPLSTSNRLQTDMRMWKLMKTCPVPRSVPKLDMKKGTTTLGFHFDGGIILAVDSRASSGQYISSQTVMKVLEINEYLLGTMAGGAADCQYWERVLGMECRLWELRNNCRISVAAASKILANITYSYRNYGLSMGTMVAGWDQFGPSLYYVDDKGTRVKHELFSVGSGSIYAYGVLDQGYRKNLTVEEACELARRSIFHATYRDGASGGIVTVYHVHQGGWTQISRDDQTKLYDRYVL
# Homo sapiens = organism: Homo sapiens; assay: To identify inhibition of the IFN signalling (Jak-Stat) pathway via expression of an eGFP reporter gene under the control of an IFN-stimulated response element (ISRE) containing MxA promoter.; assay type: functional; conditions: 30 µM
# [7] = target: T4, Tyrosyl-tRNA synthetase, putative (Trypanosoma cruzi (strain CL Brener)) (UniProt Q4DSP6); assay: Trypanosoma cruzi tyrosyl tRNA synthetase (TcYRS) _High Tyrosine SOP; assay type: functional; conditions: 30 µM; also: in the data most compounds retested in dose-response had high values
# T4 sequence (whole entry): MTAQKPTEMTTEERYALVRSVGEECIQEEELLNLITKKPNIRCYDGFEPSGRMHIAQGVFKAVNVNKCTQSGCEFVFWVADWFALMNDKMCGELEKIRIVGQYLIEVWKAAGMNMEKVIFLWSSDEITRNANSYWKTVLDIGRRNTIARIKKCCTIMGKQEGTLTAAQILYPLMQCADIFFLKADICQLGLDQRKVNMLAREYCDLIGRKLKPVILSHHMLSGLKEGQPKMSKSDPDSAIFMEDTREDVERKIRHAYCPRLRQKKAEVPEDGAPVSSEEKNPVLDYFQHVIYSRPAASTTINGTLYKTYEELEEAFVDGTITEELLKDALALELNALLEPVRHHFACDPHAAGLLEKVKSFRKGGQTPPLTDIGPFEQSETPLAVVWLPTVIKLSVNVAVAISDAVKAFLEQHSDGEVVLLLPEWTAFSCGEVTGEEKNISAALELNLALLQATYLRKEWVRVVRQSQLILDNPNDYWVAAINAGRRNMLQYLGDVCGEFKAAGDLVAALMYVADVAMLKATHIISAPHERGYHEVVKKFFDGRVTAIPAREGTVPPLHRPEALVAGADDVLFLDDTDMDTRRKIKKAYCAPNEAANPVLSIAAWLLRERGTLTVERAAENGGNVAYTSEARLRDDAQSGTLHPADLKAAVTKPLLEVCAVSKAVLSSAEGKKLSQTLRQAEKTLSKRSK
# [8] = target: T4, Tyrosyl-tRNA synthetase, putative (Trypanosoma cruzi (strain CL Brener)); assay: Trypanosoma cruzi tyrosyl tRNA synthetase (TcYRS) SOP; assay type: functional; conditions: 30 µM
# [9] = target: Chromo domain-containing protein 1 (Saccharomyces cerevisiae (strain ATCC 204508 / S288c) (Baker's yeast)) (UniProt P32657); assay: ScCHD-1 Enzyme Inhibition Assay; assay type: functional; conditions: 30 µM; also: in the data most compounds retested in dose-response had high values
# Chain of Chromo domain-containing protein 1 (Saccharomyces cerevisiae (strain ATCC 204508 / S288c) (Baker's yeast)) (P32657 whole entry, the tested form may be a part): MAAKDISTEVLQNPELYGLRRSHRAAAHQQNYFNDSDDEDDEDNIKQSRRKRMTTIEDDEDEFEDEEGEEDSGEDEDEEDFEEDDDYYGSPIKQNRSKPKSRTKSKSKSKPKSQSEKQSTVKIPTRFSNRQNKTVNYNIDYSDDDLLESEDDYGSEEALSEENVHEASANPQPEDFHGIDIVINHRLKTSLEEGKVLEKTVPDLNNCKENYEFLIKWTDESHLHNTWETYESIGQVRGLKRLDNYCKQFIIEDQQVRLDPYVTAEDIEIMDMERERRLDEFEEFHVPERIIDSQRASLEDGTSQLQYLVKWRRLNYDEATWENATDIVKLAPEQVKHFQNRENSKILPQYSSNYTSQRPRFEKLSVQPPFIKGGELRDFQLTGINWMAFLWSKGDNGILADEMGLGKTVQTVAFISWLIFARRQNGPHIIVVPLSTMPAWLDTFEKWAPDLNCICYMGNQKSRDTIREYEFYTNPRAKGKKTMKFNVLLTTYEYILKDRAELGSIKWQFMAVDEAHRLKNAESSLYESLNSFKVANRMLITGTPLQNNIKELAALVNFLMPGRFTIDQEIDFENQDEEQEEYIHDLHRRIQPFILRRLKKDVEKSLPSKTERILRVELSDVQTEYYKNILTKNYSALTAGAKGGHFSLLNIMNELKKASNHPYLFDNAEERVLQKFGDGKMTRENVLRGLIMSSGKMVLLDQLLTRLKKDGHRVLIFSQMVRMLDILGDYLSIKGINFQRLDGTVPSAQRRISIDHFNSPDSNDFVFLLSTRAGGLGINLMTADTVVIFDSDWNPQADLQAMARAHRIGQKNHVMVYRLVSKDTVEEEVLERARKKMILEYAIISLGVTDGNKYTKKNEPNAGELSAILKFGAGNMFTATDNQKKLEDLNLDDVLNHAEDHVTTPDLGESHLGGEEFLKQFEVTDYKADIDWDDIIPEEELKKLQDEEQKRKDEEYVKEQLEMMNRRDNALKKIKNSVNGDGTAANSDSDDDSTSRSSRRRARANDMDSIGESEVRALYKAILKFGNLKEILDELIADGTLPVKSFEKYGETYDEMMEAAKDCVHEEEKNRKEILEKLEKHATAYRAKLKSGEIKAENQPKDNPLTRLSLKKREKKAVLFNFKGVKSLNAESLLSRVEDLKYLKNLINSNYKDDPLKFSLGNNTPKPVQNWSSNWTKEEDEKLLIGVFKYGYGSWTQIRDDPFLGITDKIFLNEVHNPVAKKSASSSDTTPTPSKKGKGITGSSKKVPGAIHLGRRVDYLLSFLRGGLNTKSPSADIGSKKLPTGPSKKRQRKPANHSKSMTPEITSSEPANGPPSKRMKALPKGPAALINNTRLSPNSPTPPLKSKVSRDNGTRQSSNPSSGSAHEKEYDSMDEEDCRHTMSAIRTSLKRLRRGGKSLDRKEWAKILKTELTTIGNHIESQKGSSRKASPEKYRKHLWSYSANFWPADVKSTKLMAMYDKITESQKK
# Chain of Protein translocase subunit SecA (Escherichia coli (strain K12)) (P10408 whole entry): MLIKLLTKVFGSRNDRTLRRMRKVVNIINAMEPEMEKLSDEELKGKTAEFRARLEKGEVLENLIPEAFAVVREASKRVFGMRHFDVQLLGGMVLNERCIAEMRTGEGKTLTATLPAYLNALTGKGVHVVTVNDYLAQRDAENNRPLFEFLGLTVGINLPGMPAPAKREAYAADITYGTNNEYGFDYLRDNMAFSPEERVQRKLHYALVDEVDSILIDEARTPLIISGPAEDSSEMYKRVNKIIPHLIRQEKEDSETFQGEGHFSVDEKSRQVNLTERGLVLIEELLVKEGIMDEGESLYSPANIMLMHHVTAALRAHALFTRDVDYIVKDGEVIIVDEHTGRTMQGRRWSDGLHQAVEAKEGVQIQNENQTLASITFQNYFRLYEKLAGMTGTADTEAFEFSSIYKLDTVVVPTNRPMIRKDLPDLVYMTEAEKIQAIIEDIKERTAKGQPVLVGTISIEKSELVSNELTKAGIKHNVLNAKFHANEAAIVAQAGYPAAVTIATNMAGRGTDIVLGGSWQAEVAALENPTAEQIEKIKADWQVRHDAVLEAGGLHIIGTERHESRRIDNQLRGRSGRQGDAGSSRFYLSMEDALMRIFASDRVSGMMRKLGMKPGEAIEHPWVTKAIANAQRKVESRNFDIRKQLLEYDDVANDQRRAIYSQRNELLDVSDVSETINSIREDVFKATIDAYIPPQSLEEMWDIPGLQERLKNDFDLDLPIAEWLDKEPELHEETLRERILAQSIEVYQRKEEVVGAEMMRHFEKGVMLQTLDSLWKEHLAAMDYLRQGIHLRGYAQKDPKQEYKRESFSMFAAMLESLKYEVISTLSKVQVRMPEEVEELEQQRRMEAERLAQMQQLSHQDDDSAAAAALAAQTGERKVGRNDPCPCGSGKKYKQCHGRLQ
SMILES,Percent Effect [1] [%],Percent Effect [2] [%],Percent Effect [3] [%],Percent Effect [4] [%],Percent Effect (Trypanosoma cruzi) [%],Percent Effect [5] [%],Percent Effect [6] [%],Percent Effect (Homo sapiens) [%],Percent Effect [7] [%],Percent Effect [8] [%],Percent Effect [9] [%]
O=C(NCCOCC(F)(F)F)c1ccc(-c2ccco2)[nH]c1=O,-1.86,8.11,3.08,3.06,-6.13,-0.802,8.29,19.7,6.4,11.1,-6.31
CCC(C(=O)NC)N(c1cccc(C)c1)S(C)(=O)=O (stereo unspecified),-4.2,16,-4.91,18.5,6.72,41.7,4.71,9.46,4.92,13.6,-3.23
Cc1ccc(CN2CCN(CC3CC3)[C@@H]3CS(=O)(=O)C[C@@H]32)cc1C,-7.02,5.33,-1.63,3.97,-7.11,2.08,15.5,2.7,-2.73,8.64,-5.38
Cc1nccn1CCCC(=O)N1CCC(Nc2cccnn2)CC1,-3.42,5.41,-7.19,11.7,4.43,-1.6,3.06,1.39,2.46,16.1,-8.26
Cc1ccc(CN2CCCC23CCN(S(=O)(=O)c2ccccc2)C3)o1 (stereo unspecified),-3.52,8.11,0.79,-6.47,2.25,1.59,18.6,6.15,9.73,17.9,2.48
CN1CCN(C(=O)[C@H]2C[C@@H]3CCN(c4ncc(F)cn4)C[C@@H]3O2)CC1,1.76,8,10,14.4,-2.51,-53.2,10.3,7.21,0,17.5,-8.06
CS(=O)(=O)N1CCCCCC1C1CCN(c2ncccn2)CC1 (stereo unspecified),-4.78,2.63,2.07,1.83,-4.13,-1.92,2.17,24.7,1.47,7.32,0.0825
Cc1nnc([C@@H]2CC[C@@H]3[C@@H](CCN3S(=O)(=O)c3cccnc3)O2)o1,-6.5,10.8,7.11,-2.36,-1.07,6.05,15.7,-6.25,15.1,12.8,-1.2
CC(=O)c1cccc(NC(=O)Cn2cc(I)cn2)c1,-6.3,-2.63,12,2.47,-2.43,11.8,9.3,-2.61,-2.13,2.6,63
CCN1CCN(C(=O)CCc2c(C)noc2Cl)CC1,-4.13,10.5,-2.91,-3.24,-9.24,4.32,5.16,-6.25,3.45,6.17,-1.51
Cc1ccn(-c2ccccc2NCc2cccnc2C)n1,-0.328,0,2.86,-2.06,-0.196,0,3.02,17.4,-1.07,-2.5,-0.646
Cc1noc(CCCC(=O)NC(C)c2cccnc2)n1 (stereo unspecified),0.699,13.2,0.237,0.605,-5.83,5.75,8.86,21.4,8.33,12.2,-6.49
CC(C)c1nc2c(n1C)CCN(Cc1nc(-c3cccs3)no1)C2,-5.48,-5.41,8.78,3.18,1.21,-1.66,2.33,0.809,6.93,11,9.28
CN(Cc1ccco1)C[C@H]1OC[C@@H]2CCN(Cc3cccs3)C[C@@H]21,1.17,-2.67,4.12,7.42,-3.28,-50.7,-3.59,-15.4,-1.04,-37.5,-2.22
O=C(Cn1cnnn1)N1CCCCC1Cn1cccn1 (stereo unspecified),-4.89,5.06,-3.21,-2.69,-6.52,-3.04,0.901,25.2,-3.45,-11.4,-5.05
CC(CCN1CCn2nc(CNC(=O)N(C)C)cc2C1)c1ccccc1 (stereo unspecified),-0.0552,5.41,-1.77,16.6,4.25,8.1,6.9,16.3,6.88,19.5,-3.46
